# Data as given in PubChem BioAssay.
# Unmarked numbers belong to inactive results. No rule for the calls is given here.
# Target: Pantothenate synthetase (Mycobacterium tuberculosis (strain ATCC 25618 / H37Rv)) (UniProt P9WIL5)
# Test: Recombinant Mtb pantothenate synthetase (PanC) inhibitors, coupled enzyme, confirmatory (AID 375);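 also: 0% = full reaction with vehicle and 100% = no enzyme background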
# Settings: coupled enzyme assay; at 10 µM, stronger effect = higher value
# Sequence of Pantothenate synthetase (Mycobacterium tuberculosis (strain ATCC 25618 / H37Rv)) (P9WIL5 whole entry, looked up): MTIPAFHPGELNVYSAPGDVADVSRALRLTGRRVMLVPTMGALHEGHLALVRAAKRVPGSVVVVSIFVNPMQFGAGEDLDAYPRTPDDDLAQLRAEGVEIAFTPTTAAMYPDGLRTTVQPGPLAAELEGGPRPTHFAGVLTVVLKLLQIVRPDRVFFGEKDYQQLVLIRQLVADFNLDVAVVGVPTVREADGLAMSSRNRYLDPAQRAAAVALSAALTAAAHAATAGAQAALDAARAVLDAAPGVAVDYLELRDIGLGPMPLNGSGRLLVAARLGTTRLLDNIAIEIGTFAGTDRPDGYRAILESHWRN
row,SMILES,inhibition
1,OCCOCCN1CCN(C(c2ccccc2)c2ccc(Cl)cc2)CC1 (stereo not given),1%
2,CN1C(=O)CCC1(O)c1ccccc1 (stereo not given),0%
3,COc1ccc(S(=O)(=O)NC(C)C(=O)Nc2cccc(C(C)=O)c2)cc1 (stereo not given),0%
4,CC(C)(C)OC(=O)N1CC(O)CC1C(=O)OCC(=O)c1ccc(Cl)cc1 (stereo not given),0%
5,COc1ccccc1OC(=O)c1ccc2nsnc2c1,0%
6,CN(C)C(=O)COc1ccc2cc(-c3ccccc3)c(=O)oc2c1,1%
7,Cc1cc2ccccc2n1CCNC(=O)C1CC1,1%
8,Fc1ccc(C2C3=C(Nc4ncnn42)c2ccccc2OC3c2ccncc2)cc1 (stereo not given),0%
9,COc1cccc(NC(=O)c2nc3nc(C)cc(C(F)F)n3n2)c1,0%
10,CCCCN(CCCC)C(=O)CN(C)S(=O)(=O)c1ccc2c(c1)n(C)c(=O)c(=O)n2C,5%
11,Cc1ccc(-n2ncc3c(N4CCN(c5ccccc5)CC4)ncnc32)c(C)c1,0%
12,COc1cccc(C2CC(c3ccccc3)n3ncnc3N2)c1 (stereo not given),8%
13,CCOC(=O)c1cccc(NC(=O)CSc2nnc(-c3cccnc3)n2CC)c1,0%
14,Cn1c(=N)c(S(=O)(=O)c2ccc(Cl)cc2)cc2c(=O)n3ccccc3nc21,0%
15,Cn1c(=O)c2c(nc(SCCCC#N)n2Cc2c(F)cccc2Cl)n(C)c1=O,0%
16,CCc1[nH]nc2c1C1(CCN(C(=O)OCc3ccccc3)CC1)C(C#N)=C(N)O2,0%
17,N#Cc1ccc(COC(=O)Cn2nnc(-c3ccccc3)n2)cc1,0%
18,CN(CC(=O)NCCC1=CCCCC1)S(=O)(=O)c1ccc2c(c1)CCC(=O)N2,0%
19,COC(=O)c1cc(Br)c(=O)n(-c2nccs2)c1,0%
20,CCOC(=O)N1CCN(C(=O)C(NS(=O)(=O)c2cccc3nsnc23)c2ccccc2)CC1 (stereo not given),0%

row,SMILES,inhibition
1,Cc1cc(N=Cc2cc(Br)ccc2O)no1,6%
2,Cc1ccc(S(=O)(=O)Cn2nnnc2CN(Cc2ccco2)Cc2cccs2)cc1,0%
3,O=C(NC12CC3CC(CC(C3)C1)C2)c1cncc(O)c1,2%
4,CCc1nnc(-n2nc(C)cc2-c2ccccc2)n1N,3%
5,Cc1nc2ccccn2c1P(=O)(N1CCCCC1)N1CCCCC1,4%
6,Cc1cccc(-n2ncc3c(N(CCO)CCO)ncnc32)c1,0%
7,O=C(c1cc2cc(Cl)cc(Cl)c2oc1=O)N1CCOCC1,0%
8,COc1ccccc1CN1CCCC(C(=O)N(C)Cc2ccccc2)C1 (stereo not given),0%
9,O=C(NC(C(=O)c1ccccc1)N1CCOCC1)c1cccs1 (stereo not given),0%
10,O=C(OCCN(CCOC(=O)c1ccncc1)S(=O)(=O)c1cccs1)c1ccncc1,0%
11,CCOC(=O)c1sc(NC(=O)c2noc3c2CCCC3)c(C(=O)OCC)c1C,0%
12,N#Cc1nc(-c2ccc(Cl)cc2)oc1NCCc1ccccn1,0%
13,CCCCSc1nc(CCC)cc(=O)[nH]1,0%
14,CCOC(=O)CN(C(=O)c1ccccc1)c1ccccc1C,0%
15,CCOc1cccc(C(=O)Nc2cccc(-c3nc4ncccc4o3)c2C)c1,10%
16,CC1CCN(C(=O)CN2C(=O)C(C)(C)Oc3ccc(C(=O)NC4CCCC4)cc32)CC1,0%
17,Nn1c(SCC(=O)Nc2ccc(F)cc2)nnc1-c1cccnc1,0%
18,O=C(Cn1nnc(-c2ccccc2)n1)Nc1ccccc1N1CCOCC1,0%
19,COc1cc(NC(=O)c2ccco2)c(OC)cc1NC(=O)CCC(=O)Nc1cc(C)cc(C)c1,8%
20,COc1ccccc1OC(=O)c1ccc(SC)cc1OC,2%
